# VDR inh – inhibitors of human vitamin D receptor; P11473; Potency, µM, usual class: inhibitors; actives 0.93% (n = 400,000); VDR-SRC2-3 peptide fluorescence polarization, 2 h
# Target sequence (P11473 whole entry, looked up): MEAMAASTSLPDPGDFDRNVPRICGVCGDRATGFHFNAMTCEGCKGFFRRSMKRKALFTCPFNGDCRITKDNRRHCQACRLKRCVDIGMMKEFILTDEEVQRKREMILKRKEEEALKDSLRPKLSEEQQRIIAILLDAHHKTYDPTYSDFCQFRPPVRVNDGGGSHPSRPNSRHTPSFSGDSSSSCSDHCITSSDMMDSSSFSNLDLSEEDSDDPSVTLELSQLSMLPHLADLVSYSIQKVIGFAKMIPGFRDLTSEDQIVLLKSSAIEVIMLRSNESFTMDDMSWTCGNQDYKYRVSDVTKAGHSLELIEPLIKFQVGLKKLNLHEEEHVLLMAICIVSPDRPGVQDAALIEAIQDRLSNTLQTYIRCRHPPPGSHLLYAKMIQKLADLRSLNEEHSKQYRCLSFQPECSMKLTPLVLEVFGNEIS
#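 Reagent solutions, kept cold and dark, are dispensed first; compounds are then pinned in at 23 nl, plates briefly spun, and incubated 2 h at ambient temperature. Inhibition of VDR–SRC2-3 peptide binding is read by fluorescence polarization.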
# CCT modulator – changes cytosolic chaperonin activity | AID 651819 | actives 0.3% (n = 360,000) | activity change, % (concentration not given with the values), hits read low | purified chaperonin ATPase assay, HTRF ADP detection, 30 min; in the data active means activity change below about -30%
#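 Enzyme 40 or 20 nM (batch-dependent) in Tris pH 7.4/KCl/MgCl2/DTT; cpd 76 uM single point; ATP 10 uM; 30 min 37 °C; Transcreener ADP HTRF detection, 30 min RT; ratio 665/615.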
# PLK1 PBD block – blocks phosphopeptide binding to human PLK1 polo-box domain. Plk1 PBD binding of FITC phosphopeptide, fluorescence polarization. Potency, µM, usual class: inhibitors. actives 2.8% (n = 360,000). AID 720504; further: series mostly up to about 57 µM; nearly all actives have a fitted effect of over 65% in size
# Sfp PPTase inh – Sfp phosphopantetheinyl transferase inhibition; Potency, µM, hits mostly inhibitors; Biochemical Sfp PPTase activity, qHTS; AID 1490; actives 3.5% (n = 310,000); Q9F4F7;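 further: the enzyme is Sfp with the accession as filed and its product quenches rhodamine fluorescence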
#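 Buffer: 50 mM Hepes-Na pH 7.6, 10 mM MgCl2, 0.01% Nonidet P-40, 0.01% BSA. Enzyme 15 nM, pre-exposed to compound 15 min; substrates then added and fluorescence change tracked over 30 min.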
# G9a inh – blocks human histone lysine methyltransferase G9a; Q96KQ7; G9a H3K9 monomethylation, AlphaScreen, 2 h; Potency, µM (highest dose often 102 µM), usual class: inhibitors; actives 8.8% (n = 350,000); AID 504332; further: nearly all actives have a fitted effect of over 75% in size
# Target sequence (Q96KQ7 913-1193 limits assumed): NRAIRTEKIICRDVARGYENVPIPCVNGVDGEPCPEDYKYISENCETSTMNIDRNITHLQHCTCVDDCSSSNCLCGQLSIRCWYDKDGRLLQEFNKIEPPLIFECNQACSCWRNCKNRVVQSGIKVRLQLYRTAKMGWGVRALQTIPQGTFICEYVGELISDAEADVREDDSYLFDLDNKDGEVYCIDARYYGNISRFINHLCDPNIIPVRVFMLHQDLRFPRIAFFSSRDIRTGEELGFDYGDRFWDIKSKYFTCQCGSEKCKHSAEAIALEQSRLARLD
#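 Step 1: enzyme (final 20 nM) with compound, 15 min RT. Step 2: substrate peptide 500 nM and SAM 20 uM, 2 h RT. Step 3: anti-H3K9me1 antibody and AlphaScreen beads, 10 min, then plate read.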
# MmCpn inh – M. maripaludis TRiC chaperonin inhibition | purified Mm-Cpn ATPase, ADP Transcreener TR-FRET | Potency, µM (titrated, usually from 76.9 µM), hits mostly inhibitors | actives 0.031% (n = 330,000); further: nearly all actives have a fitted effect of over 80% in size
#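 Inhibition of chaperonin ATP hydrolysis is measured as reduced ADP production, detected by competitive TR-FRET in which signal falls with ADP. Final enzyme 25 nM and ATP 10 uM, reacted 30 min at 37°C.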
# A number is an active result; – = inactive; ? = inconclusive; · = not tested or not shown; ! = not active in a repeat; [ ] = dose if it differs, or a comment. Sampled rows, rich in hits. Any-hit rate of the full collection: about 10%. Unless noted, the call rests on the fitted dose curve; in most records, active means well fitted curve in the direction sought with a large enough effect; inconclusive means small, poorly fitted or top-dose-only effect, or another doubt; inactive means no such curve, though single readings can be large; an effect the other way counts as inactive or inconclusive.
SMILES,VDR inh,CCT modulator,PLK1 PBD block,Sfp PPTase inh,G9a inh,MmCpn inh
Cc1ccc(C)c(Oc2cc(NN3CCCCC3)c([N+](=O)[O-])cc2[N+](=O)[O-])c1,–,–,–,–,7.9µM,–
Cc1ccc(SC(CC(=O)c2ccc(C)cc2)C(=O)O)cc1 (stereo not drawn),20µM,–,?,11.2µM,–,–
COc1ccc(CCNc2nc(=S)[nH]c3cc(OC)c(OC)cc23)cc1OC,–,–,–,–,?,–
NS(=O)(=O)c1ccc(NC(=O)CN2CCc3ccccc32)cc1,–,–,–,–,·,–
Cc1ccc(/C=c2\sc3nc(-c4cccs4)nn3c2=O)o1,35µM,–,–,–,18µM,–
Cc1ccc(-c2nc(N/N=C/c3cccc([N+](=O)[O-])c3)c3ccccc3n2)cc1,–,–,–,–,40µM,–
CCOc1ccccc1CNC(=O)CCCn1nc(C)c2sc3ccccc3c2c1=O,–,·,·,·,?,·
CN(C)CCC=C1c2ccccc2C=Cc2ccccc21,–,–,–,–,14µM!,–
O=C(O)CN1C(=O)/C(=C\c2cc(Br)ccc2OCc2ccc(Cl)cc2)SC1=S,40µM,–,8.4µM,–,14µM,–
COc1ccc([N+](=O)[O-])cc1NC(=S)NC(NC(=O)Cc1ccc(OC)c(OC)c1)C(Cl)(Cl)Cl (stereo not drawn),–,–,–,–,–,–
Cc1ccc(C(=O)c2oc3ccccc3c2NC(=O)Cc2coc3cc(C)ccc23)cc1,–,·,·,·,–,·
Cc1cc(C)c(NC(=O)CNC(=O)CNC(=O)C2CCCCC2)c(C)c1,–,–,–,·,–[2.33 µM],–
O=C(NC1CCCCCC1)c1cc(-c2ccccn2)nc2ccccc12,–,–,–,–,–,–
Cc1cc(O)c2c(c1O)C(=O)c1c(O)cc(C)c(O)c1C2=O,?,·,·,–,–[2.33 µM],·
O=C(NC(=S)Nc1ccc2cn[nH]c2c1)c1ccccc1,–,–,–,?,44.7µM,–
CCCOc1ccc(C2CC(=O)Nc3c2c(C)nn3-c2nncc(-c3cccc(OC)c3)n2)cc1OC (stereo not drawn),–,·,·,·,–,·
Cc1ccc(S(=O)(=O)NC(=O)NCCCCNC(=O)NS(=O)(=O)c2ccc(C)cc2)cc1,–,–,–,–,–,–
CCN(CCCNC(=O)CN1N=C(c2ccc(C)cc2)CCC1=O)c1ccccc1,–,·,·,·,10µM,·
CCOc1ccc(OCCCCNCCN)cc1,·,·,·,–,–[12.7 µM],–
CC(C)CCNC(=O)C1CCN(c2nc3ccccc3o2)CC1,–,–,?,–,?,–
Cc1ccc(Cl)cc1NC(=O)Cn1nc2c(cc1=O)CC(C)CC2 (stereo not drawn),–,·,·,·,–,·
COc1cccc(NC(=O)CN2C=NS(=O)(=O)c3ccccc32)c1,–,·,·,·,–,·
CCCc1cc(SCC(=O)Nc2c(C)n(C)n(-c3ccccc3)c2=O)n2c(nc3ccccc32)c1C#N,–,–,–,?,7.9µM,–
COc1ccccc1N1CCN(C(=O)c2ccc(Cn3c(=S)[nH]c4cc5c(cc4c3=O)OCO5)cc2)CC1,–,-31,–,–,–,–
O=C(NCCc1ccc(Cl)cc1)c1cc(-c2ccccn2)nc2ccccc12,–,–,18.9µM,–,–,–
SMILES,VDR inh,CCT modulator,PLK1 PBD block,Sfp PPTase inh,G9a inh,MmCpn inh
Cc1sc2ncn(CC(=O)Nc3cccc(C(F)(F)F)c3)c(=O)c2c1S(=O)(=O)N1CCN(C)CC1,–,·,·,·,–,·
CCCCn1c(SCC(=O)NC2CCS(=O)(=O)C2)nnc1-c1ccc(OC)cc1 (stereo not drawn),–,–,–,·,?,–
S=c1[nH]cc(-c2ccccc2)[nH]1,–,–,–,–,–,–
COc1ccc(CC(=O)NCC(c2cccs2)S(=O)(=O)c2ccc(Cl)cc2)cc1 (stereo not drawn),–,·,·,·,8.9µM,·
O=C1CCN(S(=O)(=O)c2ccccc2)N1,–,–,–,–,11µM,–
CN(C)c1ccc(N/C(=N\S(=O)(=O)c2cccs2)c2ccccc2)cc1,–,–,–,–,4.5µM,–
COc1ccc(N2CCN(C(=O)CN(c3cccc(Br)c3)S(C)(=O)=O)CC2)cc1,–,–,–,–,–[2.33 µM],–
O=C(COC(=O)COc1ccccc1)Nc1ncc([N+](=O)[O-])s1,?,–,17µM,·,?,–
CCCOc1ccc(CNC(=O)Cn2ncn3c(cc4sc(CC)cc43)c2=O)cc1,–,·,·,·,–,·
O=C(NC(NNc1ccc([N+](=O)[O-])cc1)(C(F)(F)F)C(F)(F)F)c1ccc(F)cc1,?,–,–,–,13µM,–
ClN=C1C=CC=CC1=NCl,·,–,11µM,·,·,·
CC(C)(CN1CCc2ccccc2C1)NS(=O)(=O)c1ccccc1,–,–,–,–,10µM,?
O=C(/C=C/c1ccc([N+](=O)[O-])cc1)Nc1cccc(C(=O)Nc2ccccc2C(=O)O)c1,–,–,?,–,45µM,–
Cc1ccccc1OCCN1CCCC1,–,–,–,–,·,–
CCCCn1c(-c2csc3ccccc23)n[nH]c1=S,–,–,–,–,1.4µM,–
O=S(=O)(CCSc1nc2ccccc2s1)c1nc2ccccc2s1,–,–,–,–,7.1µM,–
Cc1ccc(C)c(N2CCN(C(=O)CN3C(=O)COc4ccc(S(=O)(=O)N5CCCC5)cc43)CC2)c1,–,·,·,·,–,·
COc1ccc(CNC(=O)c2cc(-c3cccs3)nc3ccccc23)c(OC)c1,–,·,·,·,–,·
Cc1sc2nc(CSCC(=O)Nc3ccc(N4CCOCC4)cc3)[nH]c(=O)c2c1C,?,–,29.9µM,?,–,–
C/C(=C\c1cccc(Cl)c1Cl)C(=O)c1c(C)cc(C)[nH]c1=O,–,–,–,–,–,–
O=C(Cn1cnc([N+](=O)[O-])n1)c1ccc(O)c(O)c1,–,–,–,?,8.9µM,–
CC(C)C(=O)NC(=O)C1CCCN1C(=O)/C=C/c1ccccc1 (stereo not drawn),·,·,·,–,·,·
CCn1c(SCc2nc3sc(C(=O)O)c(C)c3c(=O)[nH]2)nnc1-c1ccc(Cl)cc1,–,–,–,–,?,–
CN1CCN(CC(=O)O)CC1,–,–,–,–,35µM,–
CCc1cc(-c2n[nH]c(=S)n2N)n(C)n1,–,–,–,40µM,10µM,–
CC(=O)Oc1ccc2c(c1OC(C)=O)OCC1(O)Cc3c(cc(OC(C)=O)c(OC(C)=O)c3OC(C)=O)C21 (stereo not drawn),–,·,·,–,·,·

# Screening data from PubChem.
